From PubChem BioAssay AID1745845 (National Center for Advancing Translational Sciences (NCATS), 2022)
Several values for one entry are separate records, joined by “and”; a condition that tells them apart may be missing. Equal entries are not always repeated. The campaign covered roughly 360,000 compounds. About 2,600 (0.72%) were called active. Not shown: some 5% with an inconclusive outcome. The call rests on the fitted dose curve; in most records, active means well fitted inhibition curve with a large enough effect; inconclusive means small, poorly fitted or top-dose-only effect; inactive means no such curve, though single readings can be large or run the other way. This excerpt belongs to a sample that is enriched for actives. Where a structure was tested more than once in an assay, its records may differ in their call.

test: Primary qHTS for Inhibitors of ATXN expression; conditions: HEK-293 ATXN2-luciferase reporter, luminescence, 24 h; series mostly up to 57 µM; activity change, negative = inhibition: at the top concentration; further: nearly all actives have a fitted effect of over 55% in size
Method in brief: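 qHTS (up to 57 uM final) was run with 24 h compound exposure of reporter cells at 37 °C. Each well was multiplexed: SteadyGlo luminescence measured ATXN2-luciferase expression after a fluorogenic Gly-Phe-AFC viability readout (25 uM final).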
On the % scale 0 is the no-effect control and ±100 the full control effect; potency means the concentration at half of the fitted maximal effect.

Activity change, negative = inhibition, inactive:
COC(=O)c1ccccc1NC(=O)c1cc(-c2ccccc2O)no1 -7.07%
COC(=O)Cc1ccc(OCC(=O)Nc2ccc(OC(F)(F)F)cc2)cc1 -6.45%
COc1cccc(-c2cccc(NC(=O)C3CCN(C4CCC4)CC3)c2)c1 3.94%
CCc1nc2c(cnn2-c2ccc(C)cc2)c(=O)n1-c1ccc(C)cc1 8.05%
CCC(=O)Nc1c(C(=O)N2CCN(c3ccc(F)cc3)CC2)oc2ccccc12 2.94%
Cc1nn(Cc2ccccc2Cl)c(C)c1NC(=O)Cn1nc([N+](=O)[O-])c(Cl)c1C -2.31%
Cc1ccc(NC(=O)C(Cc2ccccc2)NS(=O)(=O)c2ccc3c(c2)oc(=O)n3C)cc1C (stereo unspecified) 11.9%
CCOc1cc(C2C(C(=O)Nc3ccc(OC)cc3)=C(C)Nc3nc(SC)nn32)ccc1O (stereo unspecified) 0%
COc1cc(NC(=O)CN2CCN(S(=O)(=O)c3ccc(Br)cc3)CC2)cc(OC)c1 2.9%
COC(=O)c1nc(NC(=O)c2ccccc2)n[nH]1 -7.98%
Cc1ccc(-c2ncc(Cl)cc2-c2ccc(S(C)(=O)=O)cc2)cn1 10.3%
CCCc1c2oc(C(=O)O)cc(=O)c2cc2c(=O)cc(C(=O)O)n(CC)c12 3.26%
Cc1cc2nc(NC(=O)c3ccc(S(=O)(=O)N4CCOCC4)cc3)sc2cc1C 0.447%
Cc1cc(Cl)ccc1-c1nc(NCCN(C)C)nc2ccsc12 -22.9%
Cc1cccn2c(=O)c3cc(C(=O)NC(C)c4ccccc4)c(=N)n(CCCO)c3nc12 (stereo unspecified) 3.42%
COc1ccc(Cl)cc1N(C)C(=O)c1cc2c(=O)oc3ccc(C)cc3c2s1 6.73%
CCCNC(=O)CCC(=O)N1Cc2ccccc2Oc2ncccc21 -2.06%
Cc1ccc(Cl)cc1NC(=O)CN1CCN(S(=O)(=O)N2CCOCC2)CC1 3.26%
COc1ccc(CNc2nc(-c3ccccc3)nn2C(=O)c2ccccc2OC)cc1 11.6%
CN(CC(=O)Nc1ccccc1F)S(=O)(=O)c1ccc2c(c1)c(=O)n(C)c(=O)n2C 1.48%
CO[C@H]1O[C@@H]2O[C@@]3(C)CC[C@@H]4[C@@H](C)CC[C@@H]([C@H]1C)[C@@]24OO3 -21.4%
CC(=O)c1cccc(-c2cnc3c(NC=O)cc(-c4ccc(N(C)C)cc4)cn23)c1 0%
CN(Cc1ccc(F)cc1)C(=O)CN1C(=O)c2ccccc2S1(=O)=O 20.2%
O=C1CC(c2nnc(Cc3ccc(Cl)cc3)o2)CN1c1ccccc1 (stereo unspecified) -6.28%
COC(=O)c1ccc2nc(-c3ccc(OC)c(OC)c3)c(Cc3ccccc3)n2c1 -6.06%
CC(OC(=O)c1ccc([N+](=O)[O-])cc1)C(=O)NCC1CCCCC1 (stereo unspecified) -4.37%
C=CCN(CC=C)C(=O)CN1C(=O)c2ccccc2C1=O 4.2%
NC(=O)CSc1oc(-c2cccs2)nc1S(=O)(=O)c1ccccc1 4.16%
O=C1Nc2ccccc2NC(c2ccc3c(c2)OCO3)=C1N(Cc1ccc(F)cc1)C(=O)c1ccco1 -10.1%
CCOC(=O)c1c(C)[nH]c(C)c1S(=O)(=O)N1CCCC(C(=O)NCc2ccccc2Cl)C1 (stereo unspecified) 13.6%
Cc1nc2c(OCc3ccc(Cl)cc3Cl)cccn2c1N(C)CC1CC1 -0.165%
Cc1ccc(S(=O)(=O)c2c(Nc3cccc(Cl)c3)sc(C(=O)c3ccc4c(c3)OCO4)c2N)cc1 -24.7%
Cc1cc(C)c2sc(NC(=O)c3ccc(S(=O)(=O)N4CCCC4)cc3)nc2c1 9.87%
Cc1cc(C)n(-c2nnc(N3CCN(c4ccccc4)CC3)nn2)n1 6.31%
O=C(Nc1ccccn1)C1CCN(S(=O)(=O)c2ccccc2)CC1 30.1%
COc1ccc(NC(=O)C2CCCN(S(=O)(=O)c3c(C)[nH]c(=O)[nH]c3=O)C2)c(OC)c1 (stereo unspecified) -1.52%
CCc1ccc(Nc2nn3c(=O)c4cc5c(cc4nc3s2)OCO5)cc1 8.02%
CN(c1ccccc1)S(=O)(=O)c1ccc(Cl)c(C(=O)NCCc2c[nH]c3ccccc23)c1 0.602%
CCOc1ccc(CNCCSc2nnnn2C)cc1 8.83%
CN[C@@H]1[C@@H](O)[C@@H](O[C@@H]2[C@H](O)[C@H](O[C@H]3OC(CN)=CC[C@H]3N)[C@@H](N)C[C@H]2N)OCC1(C)O (stereo partly specified) 12.2%
COC(=O)c1cc(Cl)c(NC(C)=O)cc1OC 16.7%
COc1ccc(-c2c(C)c3ccc(O)c(CN4CCCC4)c3oc2=O)cc1OC -15.7%
COc1ccccc1CNC(=O)c1ccc(NC(=O)N2CC(C)Sc3ccccc32)cc1 (stereo unspecified) 0.839%
CN(C)CCNC(=O)Nc1cccc(Cl)c1Cl 1.81%
CN1CCN(CCCNC(=O)c2cc3c(=O)oc4ccccc4c3s2)CC1 1.64%
CCC(=O)N1CCc2cc(Br)cc(S(=O)(=O)CCC(=O)NCc3ccccc3OC)c21 -9.55%
COc1cc(C=CC(=O)O)ccc1O -4.31%
Cc1cc(C)cc(Nc2ncnc3onc(-c4ccc(F)cc4)c23)c1 -1.61%

Potency, active:
CC(=O)NC(c1cccs1)c1cc(Br)c2cccnc2c1O (stereo unspecified) 5.01 µM
CCOC(=O)c1cnc(-n2nc(C)cc2C)nc1NNc1cc(C)nc(-c2ccccc2)n1 7.08 µM
CN(O)C(=S)c1ccccc1 3.98 µM
Oc1ccc2ccccc2c1N=Nc1nccs1 3.55 µM
COc1ccc(/C=C2/SC(=O)N(CCCCCC(=O)Nc3ccccc3C(=O)O)C2=S)cc1 10 µM
CCN(CC)CCC(c1ccc2c(c1)OCO2)c1c(OC)cc(OC)c2c(-c3ccccc3)cc(=O)oc12 (stereo unspecified) 31.6 µM
O=C(/C=C/Sc1ncn[nH]1)c1ccc(Cl)cc1 25.1 µM
Fc1ccc2[nH]c3c(N4CCSCC4)ncnc3c2c1 15.8 µM
COC(=O)c1sc(NC(=O)c2ccc(OC)cc2OC)nc1C 2.24 µM
CN1CC[C@H](c2c(O)cc(O)c3c(=O)cc(-c4ccccc4Cl)oc23)[C@H](O)C1 31.6 µM
CC(C)OC(=O)c1ccc(NCc2cc(O)ccc2O)cc1Cl 17.8 µM
O=C(CN1C(=O)c2ccccc2S1(=O)=O)N1CCc2ccccc21 2.51 µM

Potency, inactive and 31.6 µM (active):
CCCCN(CCCC)CCC(O)c1cc2c(Cl)cc(Cl)cc2c2cc(C(F)(F)F)ccc12 (stereo unspecified)
